In PubChem BioAssay (Tox21):
Inconclusive results are not listed. Activity calls are given as the source filed them. Unless noted, the call rests on the fitted dose curve.

Assays:
[1] = Nuclear factor erythroid 2-related factor 2/antioxidant responsive element (Nrf2/ARE) small molecule agonists: luciferase reporter gene qHTS assay in human keratinocytes (AID 1919969); further: nearly all actives have a fitted effect of over 35% in size; further: potency means the concentration at half of the fitted maximal effect
[2] = target: Gonadotropin-releasing hormone receptor (Homo sapiens) (UniProt P30968); test: Human gonadotropin-releasing hormone receptor (GnRHR) small molecule agonists, calcium flux assay in GnRHR-HEK293 cells (AID 1920063); further: nearly all actives have a fitted effect of over 35% in size; further: potency means the concentration at half of the fitted maximal effect
Summary of the method: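 Fluorescence kinetics (480 nm excitation, 540 nm emission; 3 min, 1 s steps) report calcium mobilisation in human GnRHR-HEK293 cells in agonist mode. Dye incubation: 1 h, 37 C.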

[3] = target: KiSS-1 receptor (Homo sapiens) (UniProt Q969F8); test: Human kisspeptin (KISS1R) small molecule agonists, calcium flux assay in KISS1R-HEK293 cells (AID 1920064; active means well fitted activation curve with a large enough effect in the repeat runs)
Summary of the method: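 Measures KISS1R agonism through calcium-sensitive dye fluorescence in stably transfected HEK293 cells, read for 3 min after pin-tool compound delivery; 15-point titrations in triplicate.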

[4] = p53 small molecule agonists, cell-based qHTS assay with human liver microsomes (AID 1963577);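 further: p53 response element beta-lactamase reporter cells with liver microsomes plus NADPH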
Summary of the method: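 In this qHTS, p53 response-element beta-lactamase cells receive test compound together with a microsome/NADPH activating system (0.5 mg/mL final each) and are incubated 16 h at 37 C before LiveBLAzer fluorescence detection.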

[5] = p53 small molecule agonists, cell-based qHTS assay with rat liver microsomes (AID 1963578)
Summary of the method: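 Agonist mode in p53RE-bla reporter cells, with compounds co-incubated 16 h at 37 C alongside 0.5 mg/mL rat liver microsomes and 0.5 mg/mL NADPH (final), followed by a 2 h LiveBLAzer detection step.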

[6] = p53 small molecule agonists, cell-based qHTS assay: qHTS cell viability counter screen (AID 1963581); further: nearly all actives have a fitted effect of over 45% in size
Summary of the method: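 In the same plates used for the p53 bla reporter, HCT-116 cells given compounds for 16 h at 37 C received CellTiter-Glo; luminescence was recorded 30 min later at room temperature.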

[7] = p53 small molecule agonists, cell-based qHTS assay (AID 1963582; active means well fitted activation curve with a large enough effect in the signal ratio in the repeat runs, not every such curve was filed as active; the % refers to the signal ratio; further: potency means the concentration at half of the fitted maximal effect)
Summary of the method: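 Compounds are pin-transferred in DMSO onto p53RE-bla cells and incubated 16 h at 37 C. The B/G FRET beta-lactamase substrate is then applied for 2 h at RT and fluorescence recorded.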

[8] = target: 5-hydroxytryptamine receptor 2A (Homo sapiens) (UniProt P28223); test: 5-hydroxytryptamine receptor 2A (HTR2A) small molecule antagonists, cell-based qHTS assay (AID 1963586); further: nearly all actives have a fitted effect of over 45% in size; further: potency means the concentration at half of the fitted maximal effect
Summary of the method: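 Antagonist-mode intracellular calcium assay: DOI (4 nM) added after 5 min compound pre-incubation at room temperature to dye-loaded HTR2A-CHO cells. Fluorescence followed for 3 min, sampled every second.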

[9] = target: 5-hydroxytryptamine receptor 2A (Homo sapiens) (UniProt P28223); test: 5-hydroxytryptamine receptor 2A (HTR2A) small molecule agonists, cell-based qHTS assay (AID 1963587); further: nearly all actives have a fitted effect of over 30% in size; further: potency means the concentration at half of the fitted maximal effect
Summary of the method: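 HTR2A-CHO cells, plated 18 h at 37 C/5% CO2, dye-loaded 1 h at 37 C; compounds in DMSO added by pin tool (agonist mode). Intracellular calcium flux read as kinetic fluorescence on FDSS over 2 min at 1 s intervals.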

[10] = target: Muscarinic acetylcholine receptor M1 (Homo sapiens) (UniProt P11229); test: Cholinergic receptor muscarinic 1 (CHRM1) small molecule antagonists, cell-based qHTS assay (AID 1963588); further: nearly all actives have a fitted effect of over 40% in size
Summary of the method: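 CHRM1-CHO calcium-flux assay, antagonist mode. Cells were seeded 18 h, dye-loaded 1 h at 37 C and given compound for 5 min at RT, then acetylcholine was added at 50nM. FDSS fluorescence was read 3 min; 15 concentrations, three runs.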

[11] = cAMP Responsive Elements (CRE) small molecule agonists, cell-based qHTS assay (AID 1963590)
Summary of the method: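 Cell line: CRE-bla HEK 293T; medium DMEM/10% dialyzed FBS/0.1 mM NEAA/1 mM pyruvate/25 mM HEPES; 3 h compound exposure; beta-lactamase FRET readout after 2 h substrate loading at RT.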

[12] = cAMP Responsive Elements (CRE) small molecule antagonists, cell-based qHTS assay (AID 1963591; active means well fitted inhibition curve with a large enough effect in the signal ratio in the repeat runs, not every such curve was filed as active; the % refers to the signal ratio)
Summary of the method: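 Inhibition of NKH477-driven (0.25 uM final) CRE-beta-lactamase signal in HEK293T cells, 3 h compound exposure at 37 °C, detected by FRET substrate fluorescence.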

[13] = target: Beta-2 adrenergic receptor (Homo sapiens) (UniProt P07550); test: Adrenergic beta2 receptor (ADRB2) small molecule antagonists, cell-based qHTS assay (AID 1963592); further: nearly all actives have a fitted effect of over 50% in size; further: potency means the concentration at half of the fitted maximal effect; on activity change, negative = inhibition: series mostly up to about 92 µM
Summary of the method: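 Cells (CHO, stable ADRB2 overexpression) incubated 18-20hr at 37C; compounds added from DMSO; agonist mix (1nM isoproterenol, 100uM IBMX, 25uM Ro-20-1724) added; 0.5hr RT; d2-cAMP and anti-cAMP-cryptate added; 1hr RT; 665/615 nm read.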

[14] = target: D(2) dopamine receptor (Homo sapiens) (UniProt P14416); test: Dopamine D2 receptor (DRD2) small molecule agonists, cell-based qHTS assay (AID 1963594); further: nearly all actives have a fitted effect of over 35% in size
Summary of the method: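 HEK293 cells stably expressing DRD2 were cultured 24 h at 37 C, then given Ro20-1724 (0.1 mM final) and compounds for 10 min at room temperature. NKH477 (200nM) was then added for 30 min. cAMP was read by HTRF.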

[15] = target: D(2) dopamine receptor (Homo sapiens) (UniProt P14416); test: Dopamine D2 receptor (DRD2) small molecule antagonists, cell-based qHTS assay (AID 1963595; active means well fitted inhibition curve with a large enough effect in the signal ratio in the repeat runs, with a control signal flat; the % refers to the signal ratio; further: potency means the concentration at half of the fitted maximal effect)
Summary of the method: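 DRD2-HEK293; 0.1 mM Ro20-1724; cpd 10 min RT; NKH477 200 nM + quinpirole 12 nM, 30 min RT; HTRF cAMP (cAMP-d2/anti-cAMP cryptate), 665/620 nm ratio after 1 h.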

[16] = p53 small molecule agonists, cell-based qHTS assay with human liver microsomes: qHTS cell viability counter screen (AID 1963579); further: nearly all actives have a fitted effect of over 45% in size
Summary of the method: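 Metabolically activated exposure: compounds, human liver microsomes and NADPH (0.5 mg/mL final apiece) were added to p53RE-bla cells seeded 5 h earlier, left 16 h at 37 C, and then assessed for viability by CellTiter-Glo luminescence.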

[17] = target: Muscarinic acetylcholine receptor M1 (Homo sapiens) (UniProt P11229); test: Cholinergic receptor muscarinic 1 (CHRM1) small molecule agonists, cell-based qHTS assay (AID 1963589); further: nearly all actives have a fitted effect of over 35% in size
Summary of the method: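 Each compound was tested at 15 concentrations across three independent runs on dye-loaded CHO cells stably expressing human CHRM1, reading intracellular calcium fluorescence kinetically at 1 sec intervals.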

[18] = p53 small molecule agonists, cell-based qHTS assay with rat liver microsomes: qHTS cell viability counter screen (AID 1963580); further: nearly all actives have a fitted effect of over 45% in size
Summary of the method: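 p53RE-bla HCT-116 cells (4,000/well) rested 5 h at 37 C, then given Tox21 compounds in DMSO with rat liver microsomes (0.5 mg/mL final) plus NADPH (0.5 mg/mL final) for 16 h at 37 C. Viability read by CellTiter-Glo luminescence after 30 min at room temperature.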

[19] = target: Beta-2 adrenergic receptor (Homo sapiens) (UniProt P07550); test: Adrenergic beta2 receptor (ADRB2) small molecule agonists, cell-based qHTS assay (AID 1963593);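 further: CHO cells stably overexpressing human ADRB2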
Summary of the method: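 CHO cells stably over-expressing ADRB2 were plated overnight at 37C, then dosed with compounds plus a stimulation mix containing 100uM IBMX and 25uM Ro-20-1724 for 0.5hr at room temperature. cAMP was measured by HTRF competition, 1hr.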

[20] = G protein-coupled receptor (GPCR) small molecule agonists, calcium flux assay: HEK293 wild type cell line counter screen (AID 1920065)
Summary of the method: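 Readout: fluorescence at 480 nm excitation/540 nm emission, sampled at 1 s intervals for 3 min. Cells had been cultured 18 h, then dye-loaded 1 h at 37 C before compound or ATP addition.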
On the % scale 0 is the no-effect control and ±100 the full control effect.

Chain of 5-hydroxytryptamine receptor 2A (Homo sapiens) (P28223 whole entry, looked up): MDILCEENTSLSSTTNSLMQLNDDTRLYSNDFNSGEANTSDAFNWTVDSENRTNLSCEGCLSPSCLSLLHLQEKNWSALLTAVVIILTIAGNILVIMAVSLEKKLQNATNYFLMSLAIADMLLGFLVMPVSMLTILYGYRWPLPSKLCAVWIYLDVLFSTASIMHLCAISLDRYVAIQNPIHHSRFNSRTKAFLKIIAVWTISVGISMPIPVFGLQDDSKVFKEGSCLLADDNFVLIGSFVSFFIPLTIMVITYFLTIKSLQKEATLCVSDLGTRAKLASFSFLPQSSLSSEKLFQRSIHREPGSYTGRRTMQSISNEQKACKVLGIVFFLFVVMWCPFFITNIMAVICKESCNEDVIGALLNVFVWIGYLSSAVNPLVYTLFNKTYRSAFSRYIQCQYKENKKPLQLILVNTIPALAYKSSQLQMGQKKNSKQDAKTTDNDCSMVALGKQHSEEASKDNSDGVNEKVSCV
Chain of Gonadotropin-releasing hormone receptor (Homo sapiens) (P30968 whole entry, looked up): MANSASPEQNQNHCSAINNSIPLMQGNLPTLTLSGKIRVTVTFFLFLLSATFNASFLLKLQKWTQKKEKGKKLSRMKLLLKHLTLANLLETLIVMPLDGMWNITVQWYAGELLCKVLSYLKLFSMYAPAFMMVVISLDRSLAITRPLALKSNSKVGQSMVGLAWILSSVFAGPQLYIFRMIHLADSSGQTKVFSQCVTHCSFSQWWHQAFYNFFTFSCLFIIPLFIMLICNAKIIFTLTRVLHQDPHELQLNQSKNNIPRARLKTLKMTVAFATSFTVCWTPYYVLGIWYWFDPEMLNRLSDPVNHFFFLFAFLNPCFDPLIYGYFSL
Chain of Beta-2 adrenergic receptor (Homo sapiens) (P07550 whole entry, looked up): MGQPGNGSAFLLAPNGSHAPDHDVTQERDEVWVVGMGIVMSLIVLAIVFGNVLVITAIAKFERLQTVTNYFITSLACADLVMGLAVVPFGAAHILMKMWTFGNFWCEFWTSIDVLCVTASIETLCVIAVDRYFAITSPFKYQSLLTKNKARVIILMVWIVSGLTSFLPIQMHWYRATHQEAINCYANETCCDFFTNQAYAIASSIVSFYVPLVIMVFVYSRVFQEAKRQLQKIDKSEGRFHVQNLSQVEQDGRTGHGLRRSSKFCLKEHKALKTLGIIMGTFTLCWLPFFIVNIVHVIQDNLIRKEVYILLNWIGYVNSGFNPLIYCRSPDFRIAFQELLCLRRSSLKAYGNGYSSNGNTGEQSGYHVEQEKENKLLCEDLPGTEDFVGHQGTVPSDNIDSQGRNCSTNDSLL
Chain of KiSS-1 receptor (Homo sapiens) (Q969F8 whole entry, looked up): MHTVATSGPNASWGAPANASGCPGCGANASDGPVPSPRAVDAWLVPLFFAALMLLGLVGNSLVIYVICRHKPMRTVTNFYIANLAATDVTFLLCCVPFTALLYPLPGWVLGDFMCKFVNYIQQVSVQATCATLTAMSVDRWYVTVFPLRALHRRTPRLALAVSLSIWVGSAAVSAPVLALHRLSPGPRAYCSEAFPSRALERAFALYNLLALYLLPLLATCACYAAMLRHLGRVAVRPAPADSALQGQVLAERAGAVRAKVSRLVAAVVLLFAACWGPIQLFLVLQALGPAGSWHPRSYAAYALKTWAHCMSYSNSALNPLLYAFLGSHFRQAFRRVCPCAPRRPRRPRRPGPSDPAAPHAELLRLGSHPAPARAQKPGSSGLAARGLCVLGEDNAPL
Chain of Muscarinic acetylcholine receptor M1 (Homo sapiens) (P11229 whole entry, looked up): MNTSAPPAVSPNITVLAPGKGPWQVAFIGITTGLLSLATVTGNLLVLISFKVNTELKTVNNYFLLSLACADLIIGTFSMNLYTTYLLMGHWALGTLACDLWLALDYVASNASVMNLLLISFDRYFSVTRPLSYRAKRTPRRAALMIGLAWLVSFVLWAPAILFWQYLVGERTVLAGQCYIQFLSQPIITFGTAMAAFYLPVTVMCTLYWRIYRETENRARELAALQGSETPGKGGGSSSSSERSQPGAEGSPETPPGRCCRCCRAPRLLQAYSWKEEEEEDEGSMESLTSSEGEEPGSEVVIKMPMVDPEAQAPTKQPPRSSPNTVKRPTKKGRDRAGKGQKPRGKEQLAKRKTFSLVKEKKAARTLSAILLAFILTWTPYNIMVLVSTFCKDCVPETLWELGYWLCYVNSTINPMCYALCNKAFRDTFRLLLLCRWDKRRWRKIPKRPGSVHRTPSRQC
Chain of D(2) dopamine receptor (Homo sapiens) (P14416 whole entry, looked up): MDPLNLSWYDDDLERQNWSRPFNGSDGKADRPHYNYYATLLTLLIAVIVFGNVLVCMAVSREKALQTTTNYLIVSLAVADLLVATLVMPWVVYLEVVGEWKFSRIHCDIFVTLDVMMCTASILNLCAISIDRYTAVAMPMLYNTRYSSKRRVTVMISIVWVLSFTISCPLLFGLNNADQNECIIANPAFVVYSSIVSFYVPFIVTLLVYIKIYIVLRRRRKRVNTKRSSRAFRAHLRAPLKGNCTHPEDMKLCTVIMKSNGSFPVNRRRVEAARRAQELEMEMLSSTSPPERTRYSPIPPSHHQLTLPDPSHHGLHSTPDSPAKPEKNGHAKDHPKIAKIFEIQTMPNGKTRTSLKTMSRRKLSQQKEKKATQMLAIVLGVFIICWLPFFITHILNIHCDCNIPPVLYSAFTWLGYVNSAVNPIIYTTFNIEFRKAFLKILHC

C=CC(C)(CCC=C(C)C)OC(=O)/C=C/c1ccccc1 (configuration not stated)
active: Potency [1] 68.6 µM
inactive: Potency [2] | Potency [3] | Potency [4] | Potency [5] | Potency [6] | Potency [7] | Potency [8] | Potency [9] | Potency [10] | Potency [11] | Potency [12] | Potency [13] | Potency [14] | Potency [15]

c1cc2ccc3ccc4ccc5cccc6c(c1)c2c3c4c56
inactive: activity, positive = activation [1] 4.07% [at 3.27 µM] | activity change [2] 0.532% [at 2.04 µM, stronger effect = higher value] | activation [3] 0.0535% [at 2.72 µM] | activity change, negative = cytotoxicity [16] -1.32% [at 2.33 µM] | activity change, negative = cytotoxicity [6] 2.26% [at 2.33 µM] | activity, negative = inhibition [8] 1.93% [at 2.12 µM] | activation [9] 13.2% [at 2.65 µM] | activity, negative = inhibition [10] 5.84% [at 2.17 µM] | activation [17] 0.275% [at 2.72 µM] | activation [11] 6.38% [at 3.27 µM] | activity change, negative = inhibition [12] 7.84% [at 3.27 µM] | activity change, negative = inhibition [13] 4.76% [at 3.27 µM] | activation [14] -0.0755% [at 3.27 µM] | activity change, negative = inhibition [15] -0.594% [at 3.28 µM]

COc1cc(Cl)ccc1Oc1ccc(Cl)cc1Cl
active: Potency [1] 14.9 µM
inactive: Potency [2] | Potency [3] | Potency [16] | Potency [18] | Potency [6] | Potency [8] | Potency [9] | Potency [10] | Potency [12] | Potency [13] | Potency [14] | Potency [15]

CCN(CC)CCNC(=O)COc1ccc(OC)cc1
inactive: Potency [1] | Potency [2] | Potency [3] | Potency [5] | Potency [16] | Potency [6] | Potency [7] | Potency [8] | Potency [9] | Potency [10] | Potency [11] | Potency [12] | Potency [19] | Potency [14] | Potency [15]

CCCCCCCCS(=O)C(C)Cc1ccc2c(c1)OCO2 (configuration not stated)
inactive: Potency [1] | Potency [2] | Potency [20] | Potency [4] | Potency [5] | Potency [16] | Potency [9] | Potency [17] | Potency [13] | Potency [19] | Potency [14] | Potency [15]

CC(C)n1nc(-c2cc3cc(O)ccc3[nH]2)c2c(N)ncnc21
inactive: Potency [1] | Potency [2] | Potency [3] | Potency [5] | Potency [16] | Potency [6] | Potency [7] | Potency [9] | Potency [10] | Potency [17] | Potency [19] | Potency [14] | Potency [15]

CCN(CC)C(=O)c1cc(S(=O)(=O)Cc2ccccc2)c(N2CCC(c3ccccc3)CC2)cc1N(CC)CCN(C)C
inactive: Potency [1] | Potency [2] | Potency [3] | Potency [4] | Potency [5] | Potency [18] | Potency [6] | Potency [9] | Potency [17] | Potency [14]
active: Potency [13] 24.1 µM | Potency [15] 21.4 µM

c1ccc2c(c1)-c1ccc3ccc4cccc5cc-2c1c3c45
inactive: Potency [20] | Potency [16] | Potency [18] | Potency [6] | Potency [8] | Potency [10] | Potency [17] | Potency [13] | Potency [14] | Potency [15]
active: Potency [1] 13.3 µM | Potency [2] 6.74 µM | Potency [9] 10.7 µM

O=C(OC[C@H]1O[C@@H](OC(=O)c2cc(O)c(O)c(OC(=O)c3cc(O)c(O)c(O)c3)c2)[C@H](OC(=O)c2cc(O)c(O)c(OC(=O)c3cc(O)c(O)c(O)c3)c2)[C@@H](OC(=O)c2cc(O)c(O)c(OC(=O)c3cc(O)c(O)c(O)c3)c2)[C@@H]1OC(=O)c1cc(O)c(O)c(OC(=O)c2cc(O)c(O)c(O)c2)c1)c1cc(O)c(O)c(OC(=O)c2cc(O)c(O)c(O)c2)c1
inactive: activity, positive = activation [1] -5.14% [at 19 µM] | activity change [2] -0.655% [at 11.8 µM, stronger effect = higher value] | activation [20] 0.5% [at 11.8 µM] | activation [4] -11.4% [at 13.5 µM] | activation [5] -4% [at 13.6 µM] | activity change, negative = cytotoxicity [16] 8.38% [at 13.5 µM] | activity change, negative = cytotoxicity [18] 7.08% [at 13.5 µM] | activity change, negative = cytotoxicity [6] 16.3% [at 13.5 µM] | activation [11] 4.01% [at 19 µM]
active: Potency [7] 11 µM

CCCCN(CCC(=O)OCC)C(C)=O
inactive: Potency [1] | Potency [2] | Potency [20] | Potency [16] | Potency [18] | Potency [6] | Potency [8] | Potency [9] | Potency [10] | Potency [17] | Potency [11] | Potency [12] | Potency [13] | Potency [19] | Potency [14] | Potency [15]

O=c1[nH]c2ccccc2n1CCCN1CCN(C(c2ccccc2)c2ccccc2)CC1
active: Potency [8] 0.0052 µM | Potency [15] 11.9 µM
inactive: Potency [1] | Potency [2] | Potency [20] | Potency [4] | Potency [5] | Potency [16] | Potency [18] | Potency [9] | Potency [10] | Potency [17] | Potency [13] | Potency [14]

O=C(N/N=C/c1ccccc1O)c1ccncc1
active: Potency [1] 6.68 µM
inactive: Potency [2] | Potency [20] | Potency [4] | Potency [5] | Potency [6] | Potency [7] | Potency [17] | Potency [11] | Potency [12] | Potency [13]

O=C(Nc1ncc([N+](=O)[O-])s1)c1cccs1
inactive: Potency [2] | Potency [3] | Potency [5] | Potency [16] | Potency [6] | Potency [7] | Potency [9] | Potency [10] | Potency [17] | Potency [12] | Potency [14] | Potency [15]
active: Potency [1] 1.06 µM

CC(=O)OC1C2(C)CCC(C2)C1(C)C (configuration not stated)
inactive: Potency [1] | Potency [2] | Potency [20] | Potency [16] | Potency [18] | Potency [6] | Potency [8] | Potency [9] | Potency [10] | Potency [17] | Potency [11] | Potency [12] | Potency [13] | Potency [19] | Potency [14] | Potency [15]
